± gives the standard deviation of the averaged measurements.

In the test the test system is Drosophila virilis antennal basiconic sensillum AB10. The test is described as follows: odor-evoked OSN spike response (post minus pre-stimulus); higher = stronger neuronal excitation. As to conditions: odor dilution: 10^-4. The method, then: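 Single sensillum recordings from antennal basiconic sensilla of D. virilis. A 500 ms pulse of odorant (10^-4 in mineral oil or DMSO) was delivered; the response is the change in spike frequency between the 1 s pre- and post-stimulus windows (spikes/s).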
As for `CCOC(=O)CC(C)O` (stereo not drawn) [Ethyl-3-hydroxybutyrate], the “odor-evoked OSN spike response” value stood at 99.4 ± 35 spikes/s.
Turning to `CC(=O)C(C)O` (stereo not drawn) [acetoin], the “odor-evoked OSN spike response” value came out at 143 ± 43 spikes/s.
With `CC(=O)OC/C=C(\C)CCC=C(C)C` [geranyl acetate], the “odor-evoked OSN spike response” value was 134 ± 24 spikes/s.

The values are drawn from the supplement of paper PMC10477191.
